Hits are enriched below; roughly 3.2% of the tested compounds scored in any of these assays.
ERa SRC1 inh – ER-alpha (human) coactivator binding inhibition. AID 629. TR-FRET ER-alpha LBD / SRC-1 peptide, estradiol-bound. P03372. hit rate 1.7% among 86,000. inhibition, % at 25.6 µM; in the data active = inhibition above about 50%
ERa coact pot – enhances coactivator binding to human estrogen receptor alpha; P03372; TR-FRET ERalpha-LBD/SRC-Cy5 coactivator binding, 2 h; 100 = basal binding, no effect; coactivator binding (% of control), % at 25.6 µM; hit rate 1.3% among 86,000; AID 639; in the data active = activity above about 200%;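 also: binding measured in presence of low estradiol as agonist stimulus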
FAK blocker – FAK (human) kinase inhibition. Q05397. biochemical FAK kinase activity assay. inhibition, %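 (tested at 7 µM)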. hit rate 0.84% among 97,000; in the data active = inhibition above about 19%
ERb coact inh – blocks coactivator binding to human estrogen receptor beta; Q92731; inhibition, % at 25.6 µM; hit rate 1.3% among 86,000; AID 633; TR-FRET ER-beta LBD / SRC1-Cy5 peptide binding; receptor agonist-loaded with 1 µM estradiol;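 active = compounds whose percent inhibition of the receptor-coactivator binding signal exceeds about 50% in the single-dose screen, limit read from the data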
Target sequence (Q92731 whole entry, looked up, the tested form may be a part): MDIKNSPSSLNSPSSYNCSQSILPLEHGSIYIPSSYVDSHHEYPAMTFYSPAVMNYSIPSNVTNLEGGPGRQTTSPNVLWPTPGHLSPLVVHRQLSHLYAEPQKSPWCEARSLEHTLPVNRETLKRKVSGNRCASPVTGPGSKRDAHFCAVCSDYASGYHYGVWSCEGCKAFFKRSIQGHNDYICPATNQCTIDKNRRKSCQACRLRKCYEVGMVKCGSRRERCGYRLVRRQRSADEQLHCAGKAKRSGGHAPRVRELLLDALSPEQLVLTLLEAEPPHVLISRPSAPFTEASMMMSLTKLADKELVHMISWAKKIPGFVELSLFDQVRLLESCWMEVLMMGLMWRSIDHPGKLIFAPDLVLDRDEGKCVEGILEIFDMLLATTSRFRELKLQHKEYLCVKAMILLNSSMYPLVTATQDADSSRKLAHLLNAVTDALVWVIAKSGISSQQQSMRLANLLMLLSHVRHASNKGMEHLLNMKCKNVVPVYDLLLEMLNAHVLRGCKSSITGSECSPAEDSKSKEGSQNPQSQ
Numbers stand for hits; 0 = inactive; - = no result given; [ ] = dose if it differs, or a comment.

SMILES	ERa SRC1 inh	ERa coact pot	FAK blocker	ERb coact inh
COc1ccc2c(c1)c(=O)oc1cc(OCC(=O)NC3CCCCC3)ccc12	71	0	0	72
Cc1nn(-c2ccc(Cl)cc2)c2sc(C(=O)N3CCN(c4ccccn4)CC3)cc12	0	452.4	0	0
c1cncc(-c2cccnc2)c1	0	0	0	0
O=C(Cn1nnc(-c2ccccc2NC(=O)c2cccs2)n1)Nc1ccccc1	65[fluorescence artefact?]	200[fluorescence artefact?]	0	57[fluorescence artefact?]
Cc1nc(-c2ccccc2)nc2[nH]c(-c3ccccc3)cc(=O)c12	0	334[fluorescence artefact?]	0	0
CC(C)NC(=O)c1ccc2c(=O)n(Cc3ccco3)c(=S)[nH]c2c1	0	0	0	0
COc1ccc(-c2nc3ccccc3o2)cc1NC(=O)c1ccc(Br)o1	0	257[fluorescence artefact?]	0	0
Cc1ccc(-c2noc(CCC(=O)Nc3ccc(C)cn3)n2)cc1	0	253	0	0
CNC(=S)N(Cc1ccc(OC)cc1)C1CC(=O)N(c2ccc(Cl)cc2)C1=O (configuration not stated)	-	-	0	-
O=C(Nc1cccc(C(F)(F)F)c1)c1ccc2nc(-c3ccco3)c(-c3ccco3)nc2c1	84[fluorescence artefact?]	0	0	81[fluorescence artefact?]
CC(C)(C)NC(=O)CSc1ncnc2c1nnn2Cc1ccccc1Cl	0	0	0	0
CCOC(=O)C(C(=O)NCCCN1CCOCC1)C1CCCCC1 (configuration not stated)	0	0	19	0
O=C(Nc1ccc(/C=C/c2nc3ccccc3o2)cc1)c1ccc(F)cc1	-	-	0	-
CCSc1nnc(NC(=O)COc2ccc3ccccc3c2)s1	0	259[fluorescence artefact?]	0	0
COc1ccc(-c2ccc(C#N)c(SCC(=O)OCc3ccccc3)n2)cc1OC	0	206[fluorescence artefact?]	0	0
CCc1nc(NCc2ccco2)c2oc3ccccc3c2n1	0	0	23.1	0
CCN(CC)c1ccc(-c2nnc(SCC(=O)Nc3ccccc3C#N)n2-c2ccccc2)cc1	52[fluorescence artefact?]	0	0	0
COc1ccc(C)cc1S(=O)(=O)N(CC(=O)O)c1ccc(F)cc1	0	0	0	0
O=C1CCCC(O)=C1C1C2=C(CCCC2=O)Oc2ccccc21 (configuration not stated)	0	0	0	0
COc1ccccc1-c1cc(C(=O)NC(C)c2ccccc2)no1 (configuration not stated)	0	276[fluorescence artefact?]	0	0
COc1ccc(-c2nc(Cn3c(SCc4cccc(F)c4)nc4ccncc43)c(C)o2)cc1OC	0	237	-	0
Cn1nc(CC(=O)NC2CCCCCCCCCCC2)c2ccccc2c1=O	91[fluorescence artefact?]	0	0	55[fluorescence artefact?]
CC(C)(C)c1cc(C(=O)NCc2ccccc2)ccn1	0	0	0	0
Cn1c(-c2ccc3nc(N)sc3c2)nc2cc(N)ccc21	64[fluorescence artefact?]	0	0	54[fluorescence artefact?]
CC1N(C)c2cccc3cccc(c23)N1C	51[fluorescence artefact?]	0	0	83[fluorescence artefact?]
SMILES	ERa SRC1 inh	ERa coact pot	FAK blocker	ERb coact inh
CC1CCN(S(=O)(=O)c2ccc(NC(=O)Cc3cccs3)cc2)CC1	74	0	0	62
Oc1c(C(Nc2ccccn2)c2ccccn2)ccc2cccnc12 (configuration not stated)	0	0	-	0
O=C(CCc1c[nH]c2ccccc12)NC1CC1	0	0	0	0
Cc1cc(C)n(CC(=O)NCc2cc(-c3nn(C)c(=O)c4ccccc34)ccc2C)n1	0	0	0	0
Cc1ccc(-n2c(C)nc3oc4ccccc4c(=O)c3c2=O)cc1	91[fluorescence artefact?]	0	0	94[fluorescence artefact?]
O=C(Cn1nc(-c2ccc(N3CCOCC3)c([N+](=O)[O-])c2)c2ccccc2c1=O)N1CCCCC1	0	0	0	0
CC12CCC(=O)N1C(C(=O)Nc1cccc3ccccc13)CS2 (configuration not stated)	0	0	-	0
CCn1c(C(=O)N2CCCC(C(=O)NCCc3ccc(C)cc3)C2)cc2sccc21 (configuration not stated)	0	0	0	0
N#CCCN1CCn2c1nc1ccccc12	0	200	0	0
CCOc1ccc2c3c(c(=O)oc2c1OCC)CCCC3	84[fluorescence artefact?]	0	0	0
O=C(NCc1ccco1)c1ccc(=O)[nH]n1	0	0	0	67[fluorescence artefact?]
COCCCn1c(=N)c(C(N)=S)cc2c(=O)n3cccc(C)c3nc21	69[fluorescence artefact?]	0	-	0
CCc1cc2c(N3CCN(c4ccccc4)CC3)ncnc2s1	-	-	0	-
COCCNC(=O)COc1ccc(Oc2ccccc2)cc1	0	0	0	0
C=CCn1c(Cc2cccs2)nnc1SCC(=O)Nc1ccc(C(=O)OCC)cc1	0	0	0	0
CCC(C)n1cnc2c(c1=O)c1nc3ccccc3nc1n2Cc1ccc2c(c1)OCO2 (configuration not stated)	0	0	0	0
CN1CCN(CCN2CCn3c2nc2ccccc23)CC1	0	0	0	0
COc1cc(-c2nc(-c3cccc(C)c3)no2)cc(OC)c1OC	0	0	0	0
CCOC(=O)CSc1nc(N2CCOCC2)c2c(c1C#N)CC(C)(C)N(C)C2	0	0	0	0
CCc1c(C)sc(NC(=O)c2cnn3cccnc23)c1C#N	0	262[fluorescence artefact?]	0	0
COc1ccc(-c2c(C#N)c(SCC(N)=O)nc3c2CCCC3)cc1	0	285	0	0
O=C(CN1CCN(Cc2ccc(Cl)cc2)C1=O)NCCCN1CCOCC1	0	0	0	0
CCN1C(=O)/C(=c2\o/c(=C3\C=Cc4ccccc4N3CC)c(=O)n2CC)SC1=S	77[fluorescence artefact?]	0	0	0
CCC(C)(C)n1nnnc1CN1CCN(C(c2ccccc2)c2ccccc2)CC1	0	0	0	0
O=C(Cn1ccc2ccccc2c1=O)NCCC(=O)N1CCN(c2cccc(C(F)(F)F)c2)CC1	0	0	0	0
SMILES	ERa SRC1 inh	ERa coact pot	FAK blocker	ERb coact inh
Cc1sc2ncn(CC(=O)NCCc3ccccc3)c(=O)c2c1C	0	0	0	0
O=c1cc(-c2ccccc2)c2c([nH]1)CCCC2	0	0	0	0
Cc1ccc(Nc2nc(N)nc(CSc3nncn3C)n2)cc1	0	0	0	0
CCOC(=O)c1ccc(NC(=O)CSc2nnc(CNc3ccc(OC)cc3)n2C)cc1	52	0	0	0
Cc1c(-c2ccc(F)cc2)nc(N)c(C#N)c1-c1cccs1	0	0	0	0
N#Cc1c(NC(=O)CSc2nc(-c3ccco3)cc(C(F)(F)F)n2)sc2c1CCCC2	0	0	0	0
CCOc1ccc(-c2nn3c(-c4ccc(OC)cc4)nnc3s2)cc1	0	677[fluorescence artefact?]	-	0
CCCn1c2c(c(O)c(C(=O)Nc3ccccc3)c1=O)CCCC2	0	0	0	0
CC12CCC(=O)N1C(C(=O)OCC(=O)Nc1sccc1C#N)CS2 (configuration not stated)	91[fluorescence artefact?]	0	0	68
Cc1csc2nc(CSc3ccc(Cl)cc3)cn12	0	0	0	0
O=C(NCc1ccco1)c1cnn2c(C(F)(F)F)cc(-c3ccccc3)nc12	0	0	0	0
Cc1nc2cc(-c3ccsc3-n3c(C)ccc3C)[nH]n2c(=O)c1Cl	59	0	0	64
Cc1cnc(C(=O)Nc2ccccc2-c2nnn(CC(=O)NC3CCCC3)n2)cn1	0	0	0	0
CCOC(=O)Cc1ccc(NS(=O)(=O)c2ccc(SC)cc2)cc1	54	0	0	0
Cn1c(C(=O)NCCCN2CCCC2=O)cc2c(=O)n3ccccc3nc21	0	0	-	0

Assay outcomes from PubChem.
